In PubChem BioAssay (NCATS):
Inconclusive results are not listed. Activity calls are given as the source filed them. Unless noted, calls come from the whole dose curve; as a rule, active = well fitted curve in the direction sought with a large enough effect; inconclusive = small, poorly fitted or top-dose-only effect, or another doubt; inactive = no such curve, though single readings can be large; an effect the other way counts as inactive or inconclusive.

Assays:
[1] = molecular target: Thioredoxin reductase 1, cytoplasmic (Rattus norvegicus) (UniProt O89049); assay: qHTS Assay for Substrates of Mammalian Selenoprotein Thioredoxin Reductase 1 (TrxR1) (AID 488772);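 note: NADPH fluorescence in the first read after selenite addition and not the 8 min delta; series mostly up to about 57 µM; 0% is about no effect; a drop in NADPH fluorescence below the no-compound background marks a TrxR1 substrate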
Thioredoxin reductase 1, cytoplasmic (Rattus norvegicus), sequence (O89049 whole entry, looked up): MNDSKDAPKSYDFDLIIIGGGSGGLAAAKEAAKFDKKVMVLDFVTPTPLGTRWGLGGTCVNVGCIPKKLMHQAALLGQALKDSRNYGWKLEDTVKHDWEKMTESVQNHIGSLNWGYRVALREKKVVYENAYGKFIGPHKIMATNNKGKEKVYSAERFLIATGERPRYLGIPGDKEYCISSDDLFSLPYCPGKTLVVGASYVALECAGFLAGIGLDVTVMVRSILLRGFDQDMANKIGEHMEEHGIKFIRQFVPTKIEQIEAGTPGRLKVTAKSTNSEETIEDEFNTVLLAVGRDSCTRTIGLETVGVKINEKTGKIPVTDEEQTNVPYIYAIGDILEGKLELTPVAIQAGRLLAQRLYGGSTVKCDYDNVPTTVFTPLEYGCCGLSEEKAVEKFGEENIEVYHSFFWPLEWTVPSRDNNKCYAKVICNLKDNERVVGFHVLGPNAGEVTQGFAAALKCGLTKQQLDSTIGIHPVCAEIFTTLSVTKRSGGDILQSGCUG
Summary of the method: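 Quantitative HTS in Tris-HCl buffer at pH 7.5 with EDTA and Tween-20, using rat TrxR1, 400 uM NADPH and 400 uM selenite (final). A fall in initial NADPH fluorescence relative to background marked substrate behaviour.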

[2] = molecular target: Thioredoxin reductase 1, cytoplasmic (Rattus norvegicus) (UniProt O89049); assay: qHTS Assay for Inhibitors of Mammalian Selenoprotein Thioredoxin Reductase 1 (TrxR1) (AID 488773); conditions: Potency: inhibition;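 note: drop in NADPH fluorescence over an 8 min run after selenite addition; series mostly up to about 57 µM; % is set by controls: 0 for no effect and ±100 for the full control effect; nearly all actives have a fitted effect of over 40% in size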
Summary of the method: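 Steps: enzyme (90 nM) plus NADPH (400 uM final), 5 min at ~22 deg C; compound added, 15 min; selenite (400 uM final) added; fluorescence followed for 8 min. Concentration-response curves derived from the normalized delta values.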

[3] = molecular target: M-phase phosphoprotein 8 (Homo sapiens) (UniProt Q99549); assay: qHTS Validation Assay for Inhibitors for MPP8 Chromodomain Interactions with Methylated Histone Tails (AID 488949);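 note: AlphaScreen signal from MPP8 chromodomain bound to biotinylated H3K9me3 peptide; top concentration of the series differs between compounds; % is set by controls: 0 for no effect and ±100 for the full control effect; nearly all actives have a fitted effect of over 55% in size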
M-phase phosphoprotein 8 (Homo sapiens), sequence (Q99549 whole entry, looked up): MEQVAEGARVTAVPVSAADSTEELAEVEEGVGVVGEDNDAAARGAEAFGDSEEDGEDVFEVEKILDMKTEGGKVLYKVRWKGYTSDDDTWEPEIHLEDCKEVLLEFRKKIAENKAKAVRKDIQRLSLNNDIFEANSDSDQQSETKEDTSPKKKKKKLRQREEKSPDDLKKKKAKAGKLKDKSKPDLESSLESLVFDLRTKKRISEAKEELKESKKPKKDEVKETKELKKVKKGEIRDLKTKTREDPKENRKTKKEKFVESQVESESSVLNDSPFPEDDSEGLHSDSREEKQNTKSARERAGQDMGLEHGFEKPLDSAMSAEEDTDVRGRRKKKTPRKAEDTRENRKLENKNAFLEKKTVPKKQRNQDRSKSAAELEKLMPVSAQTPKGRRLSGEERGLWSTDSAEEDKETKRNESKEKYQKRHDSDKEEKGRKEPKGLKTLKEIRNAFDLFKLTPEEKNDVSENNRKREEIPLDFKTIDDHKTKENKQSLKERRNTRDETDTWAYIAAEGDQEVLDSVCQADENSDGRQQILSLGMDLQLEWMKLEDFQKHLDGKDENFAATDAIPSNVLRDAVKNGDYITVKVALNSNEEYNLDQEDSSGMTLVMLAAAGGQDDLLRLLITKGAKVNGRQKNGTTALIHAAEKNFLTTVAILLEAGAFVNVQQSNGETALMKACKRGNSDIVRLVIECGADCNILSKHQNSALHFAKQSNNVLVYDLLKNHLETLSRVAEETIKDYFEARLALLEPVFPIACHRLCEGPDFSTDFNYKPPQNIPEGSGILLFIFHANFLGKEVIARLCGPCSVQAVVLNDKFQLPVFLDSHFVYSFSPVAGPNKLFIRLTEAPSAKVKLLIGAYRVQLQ
Summary of the method: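 Disruption of the preformed MPP8–trimethyl-H3K9 peptide complex (both 50 nM, 30 min, RT) is measured after 30 min compound exposure, using AlphaScreen proximity beads; aurintricarboxylic acid titration serves as plate control.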

[4] = molecular target: Chromobox protein homolog 1 (Homo sapiens) (UniProt P83916); assay: qHTS Validation Assay for Inhibitors of HP1-beta Chromodomain Interactions with Methylated Histone Tails (AID 488953);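 note: loss of AlphaScreen luminescence from HP1-beta binding biotinylated H3K9me3 peptide; series mostly up to about 110 µM; % is set by controls: 0 for no effect and ±100 for the full control effect; nearly all actives have a fitted effect of over 50% in size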
Chromobox protein homolog 1 (Homo sapiens), sequence (P83916 whole entry, looked up): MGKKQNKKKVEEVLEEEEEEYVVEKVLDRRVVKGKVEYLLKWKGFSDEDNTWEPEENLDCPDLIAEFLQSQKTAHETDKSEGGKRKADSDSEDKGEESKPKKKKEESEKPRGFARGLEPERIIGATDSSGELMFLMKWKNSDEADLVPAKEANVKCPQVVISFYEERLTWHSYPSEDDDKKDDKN
Summary of the method: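 Measured as loss of AlphaScreen luminescence from streptavidin donor and nickel acceptor beads (10 ug/mL final) bridging HP1-beta and biotin-H3(1-18)K9me3, each 50 nM. Compounds met the preassembled complex for 30 min at RT.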

[5] = molecular target: Methanococcus maripaludis chaperonin (MmCpn) (UniProt Q6LX38); assay: High-Throughput Screening for Modulators of Cytosolic Chaperonin Activity: MmCpn Primary Screen (AID 488978);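 note: 50 nM MmCpn enzyme hydrolysing 30 µM ATP at 37 °C; 0% is about no effect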
Summary of the method: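 Measures ATPase turnover of the M. maripaludis chaperonin (50 nM final) against 30 uM ATP over 10 min at 37C, with compound added 5 min beforehand at room temperature. ADP is quantified by HTRF immunodetection.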

[6] = molecular target: Transient receptor potential cation channel subfamily V member 1 (Homo sapiens) (UniProt Q8NER1); assay: HTS Assay for Compounds that Act as Enhancers of the Vanilloid Receptor 1 (AID 488979); note: 0% is about no effect
Transient receptor potential cation channel subfamily V member 1 (Homo sapiens), sequence (Q8NER1 whole entry, looked up): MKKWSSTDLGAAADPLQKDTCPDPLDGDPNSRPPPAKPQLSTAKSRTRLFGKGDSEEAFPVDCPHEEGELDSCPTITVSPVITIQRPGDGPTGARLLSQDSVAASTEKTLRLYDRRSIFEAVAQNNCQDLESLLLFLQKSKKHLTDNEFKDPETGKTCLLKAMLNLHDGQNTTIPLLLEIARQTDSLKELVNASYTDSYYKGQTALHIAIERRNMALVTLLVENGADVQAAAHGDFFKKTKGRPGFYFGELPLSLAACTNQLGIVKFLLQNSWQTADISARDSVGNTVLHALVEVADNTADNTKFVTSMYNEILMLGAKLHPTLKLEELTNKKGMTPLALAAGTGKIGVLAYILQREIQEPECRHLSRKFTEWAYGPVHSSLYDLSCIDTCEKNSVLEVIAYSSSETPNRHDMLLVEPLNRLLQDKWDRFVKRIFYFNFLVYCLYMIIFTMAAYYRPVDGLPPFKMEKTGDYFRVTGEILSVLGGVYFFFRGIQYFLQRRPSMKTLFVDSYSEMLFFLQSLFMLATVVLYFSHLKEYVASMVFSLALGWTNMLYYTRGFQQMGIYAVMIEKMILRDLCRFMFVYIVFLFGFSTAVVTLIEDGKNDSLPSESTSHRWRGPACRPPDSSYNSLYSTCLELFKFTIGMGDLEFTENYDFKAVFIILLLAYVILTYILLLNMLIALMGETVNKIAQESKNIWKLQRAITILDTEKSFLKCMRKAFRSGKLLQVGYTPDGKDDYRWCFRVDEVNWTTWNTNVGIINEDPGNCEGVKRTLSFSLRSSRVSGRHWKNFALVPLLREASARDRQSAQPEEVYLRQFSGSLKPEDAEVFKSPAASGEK
Summary of the method: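 TRPV1-expressing cells loaded with Fluo-8 calcium dye; compounds added and calcium influx read kinetically for 3 min (agonist phase), then capsaicin at EC20 added and read 2 min more for enhancement. Fluorescence ex 480/em 520 nm.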

[7] = molecular target: Thyrotropin receptor (Homo sapiens) (UniProt P16473); assay: qHTS Assay for Antagonists of the Thyroid Stimulating Hormone Receptor (AID 488980); note: series mostly up to about 58 µM; 0% is about no effect
Summary of the method: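 Cells expressing human TSHR (HEK293) are dispensed in HBSS/HEPES containing 70 uM RO 20-1724, compound is added, then TSH at EC80 (4 nM final). Antibody in lysis buffer follows, 30 minutes at room temperature before HTRF detection.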

[8] = molecular target: D(1A) dopamine receptor (Homo sapiens) (UniProt P21728); assay: HTS Assay for Allosteric Agonists of the Human D1 Dopamine Receptor: Primary Screen for Agonists (AID 488981); note: 0% is about no effect
D(1A) dopamine receptor (Homo sapiens), sequence (P21728 whole entry, looked up): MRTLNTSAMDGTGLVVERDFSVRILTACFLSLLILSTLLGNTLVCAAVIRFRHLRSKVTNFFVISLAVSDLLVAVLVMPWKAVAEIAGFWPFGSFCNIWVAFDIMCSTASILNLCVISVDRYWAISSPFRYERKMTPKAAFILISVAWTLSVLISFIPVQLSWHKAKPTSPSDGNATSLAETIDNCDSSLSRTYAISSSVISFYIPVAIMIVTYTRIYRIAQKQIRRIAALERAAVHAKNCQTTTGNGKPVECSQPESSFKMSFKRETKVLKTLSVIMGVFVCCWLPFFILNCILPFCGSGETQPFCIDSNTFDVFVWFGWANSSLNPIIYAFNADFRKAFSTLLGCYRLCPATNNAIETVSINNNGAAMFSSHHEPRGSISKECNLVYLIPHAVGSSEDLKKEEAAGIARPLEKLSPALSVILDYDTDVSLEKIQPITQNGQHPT
Summary of the method: (§1)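 Tetracycline-induced HEK293 T-REx cells force-coupled to calcium signalling were incubated overnight at 30 C and dye-loaded at room temperature. Calcium flux over 180 s after compound addition flagged agonists; a further 180 s read after EC20 dopamine flagged potentiators.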

[9] = molecular target: D(1A) dopamine receptor (Homo sapiens) (UniProt P21728); assay: HTS Assay for Allosteric Agonists of the Human D1 Dopamine Receptor: Primary Screen for Potentiators (AID 488982); note: 0% is about no effect
Summary of the method: as §1

[10] = molecular target: D(1A) dopamine receptor (Homo sapiens) (UniProt P21728); assay: HTS Assay for Allosteric Agonists of the Human D1 Dopamine Receptor: Primary Screen for Antagonists (AID 488983);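 note: calcium flux response to an EC80 dopamine challenge measured with no-wash dye; nearly all actives have a fitted effect of over 65% in size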; note: potency is the fitted concentration of half-maximal effect
Summary of the method: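 Screening of inducible HEK293 T-REx D1 cells: compound first, EC80 dopamine 180 s later, each phase read kinetically for calcium over 180 s.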

[11] = molecular target: Tyrosyl-DNA phosphodiesterase 1 (Homo sapiens) (UniProt Q9NUW8); assay: Confirmation Assay for Inhibitors of Tyrosyl-DNA Phosphodiesterase (TDP1) (AID 489007); conditions: recombinant human TDP1 enzymatic activity, dose-response; note: potency is the fitted concentration of half-maximal effect; nearly all actives have a fitted effect of over 40% in size
Summary of the method: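 Confirmation of primary-screen follow-ups in a qHTS format. Substrate cleavage by Tdp1 (1 nM) of a 3'-phosphotyrosine-FITC, 5'-biotin oligo (15 nM) was monitored as decreased AlphaScreen signal after a 5 min room-temperature reaction.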

[12] = molecular target: ATP-dependent 6-phosphofructokinase (Trypanosoma brucei brucei) (UniProt O15648); assay: qHTS Assay to Find Inhibitors of T. brucei phosphofructokinase: hit validation (AID 492961);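 note: luminescence reports ADP formed as PFK phosphorylates fructose-6-phosphate with ATP; series mostly up to about 51 µM; % is set by controls: 0 for no effect and ±100 for the full control effect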
ATP-dependent 6-phosphofructokinase (Trypanosoma brucei brucei), sequence (O15648 whole entry, looked up): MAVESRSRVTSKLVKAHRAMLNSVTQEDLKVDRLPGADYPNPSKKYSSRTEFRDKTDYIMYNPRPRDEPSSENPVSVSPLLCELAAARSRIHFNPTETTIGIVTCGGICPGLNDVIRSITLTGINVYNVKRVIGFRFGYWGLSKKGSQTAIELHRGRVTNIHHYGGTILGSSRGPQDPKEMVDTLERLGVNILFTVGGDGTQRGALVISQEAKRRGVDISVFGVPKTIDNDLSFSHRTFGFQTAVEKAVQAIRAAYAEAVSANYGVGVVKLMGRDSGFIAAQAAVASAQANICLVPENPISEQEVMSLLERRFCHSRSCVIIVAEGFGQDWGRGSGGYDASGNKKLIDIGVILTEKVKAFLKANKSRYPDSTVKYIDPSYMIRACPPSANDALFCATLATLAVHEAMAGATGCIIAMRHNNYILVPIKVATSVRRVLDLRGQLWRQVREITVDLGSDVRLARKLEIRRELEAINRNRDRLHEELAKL
Summary of the method: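 Percent activity derived from corrected luminescence, normalized between 0x and 1x enzyme controls, then fitted to concentration-response curves. Conditions: 1.25 nM PFK, 0.1 mM ATP, 0.5 mM F6P, 45 min RT.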

[13] = Validation screen for small molecules that induce genotoxicity in human embryonic kidney (HEK293T) cells expressing luciferase-tagged ELG1 (AID 493106); note: 0% is about no effect
Summary of the method: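 Reporter-gene quantitative HTS in HEK293T cells carrying luciferase-tagged ELG1, whose level climbs under genotoxic stress. Compound exposure lasts 16 hr at 37 °C before luciferase detection.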

[14] = molecular target: Thyrotropin-releasing hormone receptor (Homo sapiens) (UniProt P34981); assay: qHTS for Small Molecule Agonists and Allosteric Enhancers of Human TRH Receptor: Validation Screen for Agonists (AID 493127;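 active = calcium activation more than 3 SD above the typical response in the agonist read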;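 note: intracellular calcium rise by fluo-8 fluorescence before TRH EC20 addition; 0% is about no effect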); conditions: TRH receptor agonist cell assay; at 2 µM; stronger effect = higher value
Thyrotropin-releasing hormone receptor (Homo sapiens), sequence (P34981 whole entry, looked up): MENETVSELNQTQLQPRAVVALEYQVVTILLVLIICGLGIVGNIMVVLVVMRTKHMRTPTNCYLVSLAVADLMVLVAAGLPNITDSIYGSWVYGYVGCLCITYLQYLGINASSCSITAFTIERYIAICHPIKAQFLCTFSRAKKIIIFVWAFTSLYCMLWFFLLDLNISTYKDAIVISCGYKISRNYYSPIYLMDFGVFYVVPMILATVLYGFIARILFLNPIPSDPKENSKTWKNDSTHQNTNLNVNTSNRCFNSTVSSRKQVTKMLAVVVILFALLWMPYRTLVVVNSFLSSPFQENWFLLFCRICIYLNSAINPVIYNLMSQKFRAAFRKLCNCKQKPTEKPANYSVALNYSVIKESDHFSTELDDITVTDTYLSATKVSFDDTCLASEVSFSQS
Summary of the method: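 Gq-coupled calcium mobilization in TRHR cells after compound addition, monitored kinetically with fluo-8 dye on an FDSS reader.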

[15] = Validation screen for small molecules that induce DNA re-replication in SW480 colon adenocarcinoma cells (AID 504364); note: 0% is about no effect
Summary of the method: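 Cells are treated 48 hr with test compound, stained 40 min with Hoechst at 37 C, and scanned for nuclear fluorescence; compounds inducing re-replication increase nuclei with elevated intensity.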

[16] = molecular target: Flap endonuclease 1 (Homo sapiens) (UniProt P39748); assay: qHTS Validation Assay for the Inhibitors of Human Flap endonuclease 1 (FEN1) (AID 488816); note: % is set by controls: 0 for no effect and ±100 for the full control effect
Flap endonuclease 1 (Homo sapiens), sequence (P39748 whole entry, looked up): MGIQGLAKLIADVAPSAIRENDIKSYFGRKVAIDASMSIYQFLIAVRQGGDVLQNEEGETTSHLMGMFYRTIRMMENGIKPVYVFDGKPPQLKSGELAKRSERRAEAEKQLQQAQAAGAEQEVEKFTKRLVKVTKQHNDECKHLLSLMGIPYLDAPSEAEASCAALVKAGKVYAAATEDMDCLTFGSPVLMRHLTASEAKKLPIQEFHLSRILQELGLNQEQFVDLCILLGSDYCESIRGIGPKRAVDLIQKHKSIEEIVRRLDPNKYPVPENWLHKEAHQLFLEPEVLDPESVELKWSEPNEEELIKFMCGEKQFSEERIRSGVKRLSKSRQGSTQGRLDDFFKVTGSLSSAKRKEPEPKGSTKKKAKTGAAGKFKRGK
Summary of the method: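 FEN1, dispensed as a 10 nM reagent, was preincubated with pin-transferred compounds for 15 min at room temperature before substrate was added (50 nM final). Plates were read at 0 and 15 min, and a four-parameter Hill equation was fitted to the concentration-response data.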

[17] = Nrf2 qHTS screen for inhibitors: Validation (AID 493153; active = well fitted inhibition curve with a large enough effect in the main read-out, with a control signal flat, not every such curve was filed as active); conditions: Potency: luciferase luminescence; viability change: measured here: cytotoxicity max response
Summary of the method: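 Dose-response validation uses reporter A549 cells with firefly luciferase under an antioxidant response element. Compounds stay on cells 18-24 h at 37°C, and luminescence indicates Nrf2-driven transcription.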

[18] = qHTS for Inhibitors of Cell Surface uPA Generation: Validation Assay (AID 493164);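 note: RAW 264.7 macrophage cells exposed to compound for 18 h; 0% is about no effect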
Summary of the method: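 RAW 264.7, 4000 cells/well, o/n plating; cpd 7-pt 1:5 dilution 2.45 nM–38.3 uM final; 18 h, 37 C/5% CO2; ATP-Lite, 5 s luminescence exposure.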

[19] = molecular target: ATPase family AAA domain-containing protein 5 (Homo sapiens) (UniProt Q96QE3); assay: Validation screen for small molecules that inhibit ELG1-dependent DNA repair in human embryonic kidney (HEK293T) cells expressing luciferase-tagged ELG1 (AID 493107);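 note: cells co-treated with the DNA-damaging agent 5-fluorouridine alongside compound; series mostly up to about 46 µM; % is set by controls: 0 for no effect and ±100 for the full control effect; inhibitors lower the ELG1-luciferase luminescence signal; nearly all actives have a fitted effect of over 70% in size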
Summary of the method: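 Quantitative HTS in HEK293T cells carrying luciferase-tagged ELG1, stimulated with 5-fluorouridine alongside compound for 16 hr. Loss of luciferase signal marks inhibition of ELG1 response.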

[20] = molecular target: Galactokinase (Homo sapiens) (UniProt P51570); assay: qHTS Validation Assay for Inhibitors of Human Galactokinase (GALK) (AID 493189); note: 0% is about no effect
Galactokinase (Homo sapiens), sequence (P51570 whole entry, looked up): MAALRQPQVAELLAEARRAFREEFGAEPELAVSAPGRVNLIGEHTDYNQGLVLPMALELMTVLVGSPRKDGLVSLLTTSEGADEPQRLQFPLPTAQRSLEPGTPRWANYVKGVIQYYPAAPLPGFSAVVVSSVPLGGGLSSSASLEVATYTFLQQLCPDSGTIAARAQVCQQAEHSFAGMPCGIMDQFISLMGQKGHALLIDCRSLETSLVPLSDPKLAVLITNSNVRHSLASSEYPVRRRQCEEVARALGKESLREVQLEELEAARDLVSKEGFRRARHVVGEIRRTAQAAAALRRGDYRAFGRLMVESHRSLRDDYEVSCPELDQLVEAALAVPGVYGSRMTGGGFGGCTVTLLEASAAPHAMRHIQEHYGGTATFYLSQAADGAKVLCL
Summary of the method: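 Compounds were pin-transferred into ATP buffer, then GALK-galactose mix was added (final 5 nM enzyme, 100 uM galactose, 35 uM ATP). After 1 h at room temperature, remaining ATP was measured luminescently.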

CS(=O)(=O)Nc1ccc([N+](=O)[O-])cc1Oc1ccccc1
active: Potency [11] 8.91 µM
inactive: outcome [1] | Potency [2] | Potency [3] | Potency [4] | outcome [5] | outcome [6] | outcome [7] | Potency [8] | Potency [9] | Potency [10] | Potency [12] | Potency [13] | activation [14] 1% | Potency [15]

COc1ccccc1OCCNCC(O)COc1cccc2[nH]c3ccccc3c12 (stereo not given)
active: Potency [10] 8.91 µM
-0.159%: viability change [17]
inactive: outcome [1] | Potency [2] | Potency [16] | Potency [3] | outcome [5] | Potency [8] | Potency [9] | Potency [12] | Potency [13] | Potency [17] | outcome [18]

Cc1cnc(C(=O)NCCc2ccc(S(=O)(=O)NC(=O)NC3CCCCC3)cc2)cn1
inactive: outcome [1] | Potency [2] | Potency [16] | outcome [5] | outcome [6] | outcome [7] | Potency [8] | Potency [9] | Potency [10] | Potency [13] | Potency [17] | outcome [18] | Potency [15]
-0.248%: viability change [17]

CC(C)C(=O)Nc1ccc([N+](=O)[O-])c(C(F)(F)F)c1
inactive: outcome [1] | Potency [2] | Potency [16] | outcome [5] | outcome [6] | outcome [7] | Potency [8] | Potency [10] | Potency [19] | activation [14] -0.438% | outcome [18] | Potency [20] | Potency [15]

Nc1nc2c(ncn2COC(CO)CO)c(=O)[nH]1
inactive: outcome [1] | Potency [2] | Potency [3] | Potency [4] | outcome [5] | outcome [6] | outcome [7] | Potency [8] | Potency [9] | Potency [10] | Potency [12] | Potency [13] | activation [14] 0.625% | Potency [17] | outcome [18] | Potency [20] | Potency [15]
2.85%: viability change [17]

COc1cc2nc(N(C)CCCNC(=O)C3CCCO3)nc(N)c2cc1OC (stereo not given)
-7.87%: viability change [17]
inactive: outcome [1] | Potency [2] | Potency [16] | Potency [3] | Potency [4] | outcome [5] | Potency [8] | Potency [9] | Potency [10] | Potency [13] | Potency [17] | outcome [18]

COc1cc2nc(N3CCN(C(=O)c4ccco4)CC3)nc(N)c2cc1OC
-4.77%: viability change [17]
inactive: outcome [1] | Potency [2] | Potency [4] | outcome [5] | outcome [7] | Potency [8] | Potency [9] | Potency [10] | Potency [17] | outcome [18]

N[C@@H](Cc1c[nH]c2ccc(O)cc12)C(=O)O
-8.24%: viability change [17]
inactive: outcome [1] | Potency [16] | Potency [3] | Potency [4] | outcome [5] | outcome [6] | outcome [7] | Potency [8] | Potency [9] | Potency [10] | Potency [12] | Potency [13] | activation [14] 0.125% | Potency [17] | outcome [18] | Potency [20] | Potency [15]
